Pol eta inh: qHTS for Inhibitors of Polymerase Eta; recombinant Pol eta, fluorescent DNA replication assay; Potency, µM (top dose mostly 114 µM), for inactives: top-dose activity change, negative = inhibition, actives largely listed as inhibitors; hit rate 1.2% among 390,000; AID 588591, 2011; also: % is scaled to controls: 0 for no effect and ±100 for the full control effect
Target sequence (Q9Y253 whole entry, looked up): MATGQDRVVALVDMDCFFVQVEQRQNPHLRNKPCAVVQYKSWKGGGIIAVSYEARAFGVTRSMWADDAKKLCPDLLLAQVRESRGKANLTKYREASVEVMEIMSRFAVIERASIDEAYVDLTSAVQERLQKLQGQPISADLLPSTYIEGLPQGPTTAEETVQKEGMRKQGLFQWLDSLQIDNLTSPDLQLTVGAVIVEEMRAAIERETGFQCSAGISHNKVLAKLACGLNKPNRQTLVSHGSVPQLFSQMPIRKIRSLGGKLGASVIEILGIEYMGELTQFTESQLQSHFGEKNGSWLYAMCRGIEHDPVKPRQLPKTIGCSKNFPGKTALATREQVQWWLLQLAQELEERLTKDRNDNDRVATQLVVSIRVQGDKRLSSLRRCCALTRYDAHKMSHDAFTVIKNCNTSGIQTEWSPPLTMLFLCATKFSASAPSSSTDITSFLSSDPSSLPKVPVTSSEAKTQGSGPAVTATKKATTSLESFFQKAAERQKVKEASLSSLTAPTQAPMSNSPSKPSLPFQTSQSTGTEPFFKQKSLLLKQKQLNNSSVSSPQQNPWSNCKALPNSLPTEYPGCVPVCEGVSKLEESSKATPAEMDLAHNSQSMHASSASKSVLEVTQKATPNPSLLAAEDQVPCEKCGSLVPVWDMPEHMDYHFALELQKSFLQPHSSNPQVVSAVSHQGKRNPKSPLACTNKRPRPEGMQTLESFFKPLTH
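Fluorescent replication assay: 50 nM final substrate added after a 15 min room-temperature compound preincubation with 10 nM enzyme. Signal taken at 0 min and again at 10 min.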
POLB inh: qHTS Assay for Inhibitors of DNA Polymerase Beta; Pol beta primer extension/strand displacement, fluorescence kinetic; hit rate 1.3% among 340,000; Potency, µM (doses to about 114 µM), for inactives: top-dose activity change, negative = inhibition, most hits filed as inhibitors; AID 485314, 2010; also: % is scaled to controls: 0 for no effect and ±100 for the full control effect
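Kinetic readout of DNA synthesis with strand displacement by Pol beta. Compound and 10 nM enzyme sit 15 min at room temperature; 50 nM substrate starts the reaction, read immediately and at 10 min.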
Pol kappa inh: qHTS for Inhibitors of Polymerase Kappa. DNA polymerase kappa (Homo sapiens), Q9UBT6. purified Pol kappa, fluorescent DNA synthesis assay, 10 min. Potency, µM (top dose mostly 107 µM), for the others: at the highest dose activity, negative = inhibition, hits mostly inhibitors. hit rate 0.53% among 400,000. AID 588579, 2011; also: % is scaled to controls: 0 for no effect and ±100 for the full control effect
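50 nM final substrate added after 15 min RT preincubation of 10 nM Pol kappa with compound; fluorescence read at 0 and 10 min.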
POLI inh: qHTS for Inhibitors of Polymerase Iota | Pol iota fluorescent replication assay, 10 min | Potency, µM (top dose mostly 115 µM), inactives show at the highest dose activity, negative = inhibition, usual class: inhibitors | hit rate 1% among 390,000
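Fluorescent replication assay read twice, at 0 min and 10 min after adding 50 nM (final) substrate. Enzyme (10 nM) and compounds were first incubated 15 min at room temperature; enzyme-free buffer wells were negative controls.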
TDP1 block: qHTS Assay for Inhibitors of Tyrosyl-DNA Phosphodiesterase (TDP1); recombinant TDP1, AlphaScreen DNA substrate cleavage; Potency, µM (series often up to 130 µM), for the others: at the highest dose activity change, negative = inhibition, actives largely listed as inhibitors; hit rate 0.28% among 350,000; AID 485290, 2010; also: % is scaled to controls: 0 for no effect and ±100 for the full control effect; nearly all actives have a fitted effect of over 40% in size
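Signal: AlphaScreen proximity between streptavidin donor and anti-FITC acceptor beads on intact substrate. Reaction: Tdp1 1 nM, substrate 15 nM final, 5 min RT after 15 min compound preincubation.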
Starred values were filed as active, the others as inactive; ? = inconclusive; . = no result shown; ! = a repeat was not active; [ ] = dose if it differs, or a comment. The list is not random: actives were taken first. Their share in the collection is about 2.4%. Calls follow the shape of the dose curve; as a rule, active = well fitted curve in the direction sought with a large enough effect; inconclusive = small, poorly fitted or top-dose-only effect, or another doubt; inactive = no such curve, though single readings can be large; an effect the other way counts as inactive or inconclusive. Potency is read from the fitted curve at half-maximal effect.

SMILES	Pol eta inh	POLB inh	Pol kappa inh	POLI inh	TDP1 block
COc1cc(Cl)c(C)cc1Nc1c2c(nc3ccccc13)CCC2	-15.8%	-1.8%	-3.2%	6.9%	5.9%
O=c1c(O)c(-c2ccc(O)cc2)oc2cc(O)cc(O)c12	25.1µM*	.	-30.1%	79.4µM*	17.0%[56.1 µM]
CCC(=O)OC1(C)C(=O)C=C2C=C(C3CC3)OC=C2C1=O (stereo not drawn)	?	.	?	?	0.6%
COC1=C/C(=C/c2c(N)n3c(nc2=O)sc2cc(S(C)(=O)=O)ccc23)C=CC1=O	28.2µM*	-1.4%	-32.0%	?	0.0%
NCCNCCN	.	.	1.06µM*	.	3.0%
O=C(NCc1ccccn1)C1CCN(S(=O)(=O)c2ccccc2)CC1	-9.7%	13.7%	8.4%	-9.8%	0.0%
Cc1sc(NC(=O)Cc2ccc3c(c2)OCO3)nc1-c1ccc2c(c1)CCN2C(=O)c1cccc(F)c1	0.5%	2.6%	-3.2%	18.7%	2.6%
CC(C)N1C(=O)S/C(=C/c2ccccc2OCc2ccc(C(=O)O)cc2)C1=O	89.1µM*	0.6%	?	?	2.4%
Cc1nn(CC(=O)NC2CC2)c(=O)c2cc3cc(F)ccc3n12	-7.4%	6.1%	-8.9%	-3.9%	-2.9%
CC1(C)SC2C(N3C(=O)C(c4ccccc4)NC3(C)C)C(=O)N2C1C(=O)O (stereo not drawn)	.	.	7.08µM*	.	?
CC(C)(C)N1C(=O)Cc2c1nc(N)c1c(N)nc(N3CCCCC3CO)c(C#N)c21 (stereo not drawn)	?	-0.3%	-10.3%	20µM*	5.1%
Cc1cccc(N2CCN(Cc3cc(=O)n4ccsc4n3)CC2)c1C	-13.7%	6.8%	-0.6%	13.1%	4.8%
CCOC(=O)C(C(C)=O)c1c(Br)c(O)c(O)c2c(C(=O)c3ccc(C)cc3)coc12 (stereo not drawn)	-16.8%	-5.6%	50.1µM*	25.1µM*	0.0%
O=[N+]([O-])c1cccc(S(=O)(=O)N2CCN(c3nc(-c4ccccc4)nc4ccccc34)CC2)c1	.	.	-13.4%	-1.4%	3.5%
Cc1cc(-c2ccccc2)nc2c(Br)c(C(=O)O)nn12	7.94µM*	.	79.4µM*	11.2µM*	.
Nc1ccc2c(c1)C(=O)c1ccccc1-2	7.6%	.	-8.4%	2.8%	.
COC(=O)c1cc(OC)c(OC)cc1NC(=O)c1ccc2c(c1)CCN2S(C)(=O)=O	-7.8%	27.9%	-5.0%	?	0.0%
CCc1cccc2sc(N(CCCN3CCOCC3)C(=O)CS(=O)(=O)c3ccccc3)nc12	-26.8%	.	-38.5%	89.1µM*	1.2%
Cc1ccc(C)c(Nc2nc3ccc(C)cc3n3cnnc23)c1	-1.7%	33.0%	-10.8%	120.6%	.
Cc1ccc(NC(=O)c2c(C)nc3sc(C(=O)Nc4ccc(F)cc4)c(N)c3c2-c2ccc(Cl)cc2)c(C)c1	-15.0%	-11.7%	-2.7%	24.6%	5.9%
O=C(CN1C(=O)S/C(=C\c2ccc(-c3cc(C(=O)O)ccc3Cl)o2)C1=O)Nc1ccc2c(c1)OCO2	.	?	.	.	7.94µM*
N#Cc1ccc(OCC(=O)Nc2nc(-c3cccnc3)cs2)cc1	50.1µM*	.	-20.0%	?	-3.8%
O=C(COC(=O)c1ccco1)Nc1nc2c(F)c(F)c(F)cc2s1	?	50.1µM*	-19.7%	?	0.5%
O=C(N/N=C/c1ccccn1)c1cc(-c2ccc3ccccc3c2)n[nH]1	?	20µM*	-24.6%	?	.
COc1ccc2[nH]c(=O)c(CN(Cc3ccco3)C(c3nnnn3Cc3ccccc3)C(C)C)cc2c1 (stereo not drawn)	0.9%	3.6%	-11.6%	?	3.3%
SMILES	Pol eta inh	POLB inh	Pol kappa inh	POLI inh	TDP1 block
COc1ccc(CCNC(=O)c2ccc3nc(-c4ccco4)c(-c4ccco4)nc3c2)cc1OC	79.4µM*	35.5µM*	44.7µM*	12.6µM*	10µM*
O=C(NCc1ccc2c(c1)OCO2)c1ccc2c(c1)N(Cc1ccccc1F)C(=O)c1ccccc1S2=O (stereo not drawn)	-18.8%	10.7%	-7.8%	13.5%	4.6%
COc1ccc2oc(-c3ccc(C)c(NC(=O)c4ccc5c(c4)OCCO5)c3)nc2c1	-14.6%	3.8%	-6.9%	-4.6%	4.5%
CC1(C)C(=O)Nc2ccccc2N1C(=O)COc1ccccc1C#N	?	.	?	35.5µM*	-8.7%
N#Cc1nc(N2CCCCC2)nc(N(c2ccccc2)c2ccccc2)n1	.	.	-16.9%	3.0%	-3.7%
CC1=C(C(=O)OCC(C)C)C(c2cc3c(cc2Br)OCO3)NC(=O)N1C (stereo not drawn)	-25.4%	-0.2%	-13.4%	-5.5%	5.6%
O=C1C=CC(=O)c2c(O)c(Cl)c(Cl)c(O)c21	.	.	7.08µM*	.	-2.7%
O=C(CSc1ccccn1)Nc1cccc(NC(=O)CSc2ccccn2)n1	-5.7%	10µM*	-18.6%	?	.
CC(=O)c1cccc(NC(=O)CC(c2ccc(C)cc2)N2Cc3ccccc3C2=O)c1 (stereo not drawn)	-18.2%	-1.8%	-22.4%	25.1%	8.5%
Cc1ccc(NC(=O)c2cc(-c3cccs3)nc3ccccc23)nc1	-16.4%	?	-3.5%	-18.3%	2.9%
COc1ccc(OC)c(CNC(=O)CCCn2nc(C)c3c(C)n(-c4ccc(C)cc4)nc3c2=O)c1	-6.4%	3.1%	-6.9%	18.5%	2.8%
O=C(Nc1nnc(-c2ccco2)s1)C1CCCCC1	?	-12.3%	3.7%	-1.1%	-12.6%
O=C(Oc1cc(=O)oc2ccccc12)c1ccccc1	-22.1%	13.3%	-2.9%	-6.3%	0.0%
COC(=O)C1N2C(=O)[C@@H](NC(=O)COc3ccccc3)[C@H]2SC1(C)C (stereo partly drawn)	-6.1%	.	13.6%	79.4µM*!	.
Cc1ccc(C(=O)N2C3C=CC(C3)C2(C(F)(F)F)C(F)(F)F)cc1 (stereo not drawn)	-2.0%	23.7%	-3.0%	1.1%	-1.5%
COc1cc(/C=C2/SC(=S)N(CC(=O)O)C2=O)ccc1OC(=O)c1cccs1	?	-13.1%	-17.1%	?	4.3%
Cc1cc(=O)n2[nH]c(-c3ccsc3-n3c(C)ccc3C)cc2n1	7.94µM*	?	28.2µM*	7.94µM*	.
CCC[C@@H]1CC2=CC(=O)CC[C@]2(C)[C@H]2CC[C@@]3(C)[C@@H](CC[C@@]34CCC(=O)O4)[C@H]12	.	.	-6.1%[60.1 µM]	.	11.5%
Cc1ccc(CN2CCSc3ccc(C(=O)NCC(C)c4ccccc4)cc32)cc1 (stereo not drawn)	-17.8%	22.6%	2.3%	40.6%	9.0%
CCC1(C)NC(=O)N(CC(=O)Nc2sc3c(c2C(N)=O)CCC3)C1=O (stereo not drawn)	79.4µM*	20µM*	?	?	.
Cc1cnc(NC(=O)C2CC(=O)N(c3ccc4c(c3)OCCO4)C2)s1 (stereo not drawn)	-4.1%	.	-9.7%	-4.3%	-3.1%

Screens deposited in PubChem BioAssay by National Center for Advancing Translational Sciences (NCATS).
